Compound activity: PubChem, several laboratories
PriA SSB inh = blocks PriA binding to SSB C-terminal tail; AlphaScreen SSBct-PriA binding, biotinylated peptide; inhibition, % at 33 µM; actives 0.6% (n = 430,000); in the data active means inhibition mostly above about 37%, no sharp cut-off; inactive means mostly below about 20%;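 further: plate controls were negative control peptide for no effect and reference peptide for full effect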
RN4220 kill = kills Staphylococcus aureus RN4220. S. aureus RN4220 growth, OD600, 16 h. inhibition, % (no concentration beside the values). actives 0.33% (n = 330,000). AID 1259311; in the data active means inhibition above about 85%;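 further: plate controls were untreated cells for no effect and reference antibiotic for full effect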
Sa ugtP lethal = growth inhibition of S. aureus ugtP deletion strain | growth inhibition, % (concentration not given with the values) | actives 0.54% (n = 330,000) | S. aureus RN4220 ugtP deletion, OD600 growth, 16 h; in the data active means growth inhibition above about 68%;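 further: plate controls were untreated wells for no effect and antibiotic for full effect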
Mtb hypoxia inh = inhibitors of hypoxia-regulated fluorescent reporter in Mycobacterium tuberculosis; M. tuberculosis hypoxia-regulated fluorescent reporter, fluorescence; fluorescence inhibition, % (no concentration beside the values); actives 0.1% (n = 300,000); AID 1159583; in the data active means fluorescence inhibition mostly above about 23%, no sharp cut-off; inactive means mostly below about 17%
DUSP3 inh = inhibitors of human VHR1 phosphatase (DUSP3). P51452. recombinant VHR phosphatase, pNPP absorbance. inhibition, % at 13.3 µM. actives 0.52% (n = 290,000). AID 1654; in the data active means inhibition above about 50%
Target sequence (P51452 whole entry, looked up): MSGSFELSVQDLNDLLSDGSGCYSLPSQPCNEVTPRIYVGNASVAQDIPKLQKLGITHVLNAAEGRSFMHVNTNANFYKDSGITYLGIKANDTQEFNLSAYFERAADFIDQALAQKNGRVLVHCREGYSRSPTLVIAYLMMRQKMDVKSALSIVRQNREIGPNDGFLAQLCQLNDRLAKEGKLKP
PfHsp40 rescue = restores yeast growth despite PfHsp40 toxicity. S. cerevisiae expressing PfHsp40, growth rescue, ATP luminescence. growth rescue, % at 12.5 µM. actives 0.68% (n = 340,000). AID 504582; in the data active means growth rescue above about 28%, passing the limit was not always enough;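 further: yeast W303a lacking pdr1 and pdr3 grown in galactose medium; growth measured after three days at 30 °C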
An asterisk follows results filed as active; ? = inconclusive; nt = no result shown; ! = not active in a repeat. Most compounds without a hit are left out; they make up all but 1.8% or so of the library.

SMILES	PriA SSB inh	RN4220 kill	Sa ugtP lethal	Mtb hypoxia inh	DUSP3 inh	PfHsp40 rescue
COC(CNC(=O)c1snnc1C)c1ccc(C)s1 (stereo unspecified)	-2	nt	nt	nt	nt	nt
CC(=O)c1cnc2cc(-c3ccc(C)cc3)nn2c1C	1	3	8	3	35	1
Cc1cc(=O)cc(C(F)(F)F)o1	-5	nt	nt	nt	nt	nt
Cc1cc(C)c2nc(N(CCCN(C)C)C(=O)c3ccc4c(c3)CCCC4)sc2c1	43*	-15	-24	19	nt	nt
Fc1ccccc1Nc1nc(-c2ccccn2)cs1	77*	nt	nt	nt	nt	nt
CCCN(CC(=O)Nc1cc(Cl)cc(Cl)c1)CC(=O)Nc1ccc(F)c(F)c1F	-12	89*	91*	12	7	2
CCc1ccc(CN2CCC(C(=O)Nc3cccc(-c4nnc(C)s4)c3)CC2)o1	57*	3	9	3	4	2
N#Cc1nccnc1O[C@H]1CCN(C(=O)c2ccccn2)C1	-20	nt	nt	nt	nt	nt
CCCCCCCCCCSc1n[nH]c(N)n1	-1	16	84*	10	-5	303*
O=C(CCc1ccccc1)Nc1ccc(N2CCCCC2=O)cc1	2	nt	nt	nt	nt	nt
Cc1ccc(C(=O)NN=C2CCCCCC2)s1	-2	9	10	10	44	0
Cc1nn(C2CCS(=O)(=O)C2)c2nc(-c3ccco3)cc(C(=O)NCc3cccnc3)c12 (stereo unspecified)	-9	nt	nt	nt	nt	nt
COc1ccc(Nc2ccccc2N)cc1	82*	-9	3	nt	12	0
COc1cccc([C@@H]2CC(c3cccs3)=NN2C(=O)CSc2nnc(CNC(=O)c3cccs3)n2Cc2ccccc2)c1OC	-13	nt	nt	nt	nt	nt
O=[N+]([O-])c1ccc(Cl)cc1Sc1nc2ccccc2o1	49*	23	21	1	-1	165*
COc1ccccc1CCNC(=O)C(=O)Nc1ccc(N2CCCS2(=O)=O)cc1	-8	nt	nt	nt	nt	nt
Cn1cnc([N+](=O)[O-])c1Oc1cccc2ccccc12	-25	9	-3	6	4	-1
Cc1ccc(S(=O)(=O)n2ccc(-c3cccc(OCc4c(F)cccc4Cl)c3)n2)cc1	-7	3	23	16	6	0
CCOc1ccc(CN=C(N)N=C(N)N)cc1Cl	9	1	4	nt	24	1
Oc1ccc(Cl)cc1-c1cc(-c2ccccc2)n[nH]1	-24	-8	20	-6	19	1
C/C(CC(C)C)=N\NC(=O)Nc1ccccc1	nt	nt	nt	nt	51*	0
Clc1ccc(/C=N/Nc2nn[nH]n2)cc1	nt	nt	nt	nt	54*	0
Cc1noc(C)c1S(=O)(=O)N1CCC2(CC1)OCCN2S(=O)(=O)c1ccc(Cl)cc1	0	nt	nt	nt	nt	nt
Oc1c(N=Nc2ccccn2)ccc2ccccc12	49*	-3	-4	-74	26	?
COc1ccc(C=NOCc2ccc(Br)cc2)c(OC)c1	-5	-2	87*	11	nt	nt
SMILES	PriA SSB inh	RN4220 kill	Sa ugtP lethal	Mtb hypoxia inh	DUSP3 inh	PfHsp40 rescue
O=C(CSc1nnc(-c2ccc3c(c2)OCO3)o1)Nc1ncc(C(F)(F)F)cc1Cl	1	75	97*	3	6	0
CC(C)(C)OC(=O)NN=C(c1ccc(O)cc1)c1ccc(O)cc1	-10	99*	99*	11	4	15
O=C(N/N=C/c1cc(Br)c(O)c(Br)c1O)c1ccc2c(c1)OCCO2	nt	nt	nt	nt	22	152*
CCCCN(CCCC)S(=O)(=O)c1ccc(C(=O)Nc2nnc(CSC)o2)cc1	3	112*	99*	nt	-11	7
Cc1nc(NCCNC(=O)c2cc(-n3cccn3)nc(C)n2)cc(N2CCOCC2)n1	-1	nt	nt	nt	nt	nt
COc1ccc(Cl)cc1S(=O)(=O)NCC1CCN(Cc2ccco2)CC1	7	nt	nt	nt	nt	nt
COc1ccc(-c2nc3ccc(C)cn3c2NCc2ccc3c(c2)OCO3)cc1	16	1	3	-8	22	1
O=C(CSc1nnc(-c2ccccc2O)n1Cc1ccccc1)NNC(=O)c1ccccc1O	-4	8	-13	-6	-5	305*
Cc1ccc2c(c1)C1CN(C)CCC1N2Sc1ccccc1[N+](=O)[O-] (stereo unspecified)	55*	nt	nt	nt	-5	3
CO/N=C(/C(=O)NC1C(=O)N2C(C(=O)O)=C(COC(C)=O)CSC12)c1csc(N)n1 (stereo unspecified)	8	nt	nt	nt	nt	nt
CCCCc1ccc(NC(=O)CN(C)CC(=O)Nc2ccccc2Cl)cc1	-15	-4	-21	1	4	36*
O=C(Oc1cccc(C(=S)N2CCOCC2)c1)c1ccc([N+](=O)[O-])cc1[N+](=O)[O-]	15	3	15	9	23	44*
COc1ccccc1C1=NN(C(=S)Nc2ccccc2)C(c2ccco2)C1 (stereo unspecified)	39*!	26	17	-2	21	-1
Cc1nnsc1C(=O)NCCn1ncc2c(N3CCCCC3)ncnc21	3	nt	nt	nt	nt	nt
O=C(Nc1cccc(NC(=O)c2ccco2)c1)c1ccccc1	-1	5	3	2	58*	1
CCCCCOC(=O)Nc1nnc(CCCCC)s1	-8	7	3	5	6	0
COCCNC(=O)C(C)C1C[C@]1(C)C(NC(=O)OCc1ccccc1)c1ccccc1 (stereo partly specified)	nt	7	-1	12	nt	nt
Nc1cc2c(cc1Br)-c1ccccc1C2=NO	nt	nt	nt	nt	nt	47*
CC(=O)OCC1=C(C(=O)O)N2C(=O)C(NC(=O)C(C)Cn3cc(Cl)cn3)C2SC1 (stereo unspecified)	-4	100*	100*	17	34	-1
CN(C)c1cncc(OC2CCN(C(=O)c3ccc(Br)o3)C2)n1 (stereo unspecified)	13	nt	nt	nt	nt	nt
CC(=O)C1=C(C)Nc2ncnn2C1c1cccc(OCc2ccccc2)c1 (stereo unspecified)	-7	8	-5	4	53*	-1
O=C1CN(CC(=O)N2CCCCC2)c2ccccc2O1	11	nt	nt	nt	19	125*
O=C(Cc1c(Cl)cccc1Cl)NN=Cc1cccnc1	-1	1	3	0	nt	nt
N=C1CCC(=N)c2c1c(O)c1ccccc1c2O	74*	nt	nt	nt	-1	9
Cc1ccc(S(=O)(=O)Cc2ccc(C(=O)N3CCc4ccccc4C3)o2)cc1	-6	5	2	nt	54*	1
CCn1c(=NC(=O)c2ccc(C(=O)OC)cc2)sc2cc(F)cc(F)c21	-11	nt	nt	nt	nt	nt
Cc1noc(C)c1COC(=O)CCCNC(=O)c1ccc(Cl)cc1	-8	7	12	3	13	1
